# 5HT1E antag: 5-HT1E (human) receptor antagonism; P28566; CHO 5-HT1E Ga15 NFAT-bla reporter, FRET, antagonist; inhibition, % at 6 µM; hit rate 0.99% among 65,000;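 active means inhibition above a set limit, the mean inhibition across every tested compound plus 3 SD, cut at about 29% in these data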;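 further: signal is the 460 over 535 nm emission ratio of beta-lactamase substrate; 0% = agonist plus DMSO wells and 100% = wells without agonist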
# Target sequence (P28566 whole entry, looked up): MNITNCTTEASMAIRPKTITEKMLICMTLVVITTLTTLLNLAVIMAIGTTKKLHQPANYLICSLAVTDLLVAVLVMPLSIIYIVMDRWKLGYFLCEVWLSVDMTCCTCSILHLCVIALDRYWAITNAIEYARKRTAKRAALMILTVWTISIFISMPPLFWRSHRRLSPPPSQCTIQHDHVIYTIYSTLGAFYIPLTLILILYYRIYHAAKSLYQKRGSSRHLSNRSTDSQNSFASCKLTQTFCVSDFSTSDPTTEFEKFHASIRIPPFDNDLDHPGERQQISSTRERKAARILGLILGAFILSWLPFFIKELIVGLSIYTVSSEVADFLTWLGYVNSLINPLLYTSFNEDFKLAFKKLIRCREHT
# mHtt clearance: mutant huntingtin protein clearance; HeLa Exon1htt(103Q)mCFP, aggregate imaging; zero = plate's median compound well; hit rate 0.42% among 47,000; AID 853; inhibition, % at 1.5 µM;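 active means inhibition of aggregate fluorescence above about 70%, also judged a hit by eye on the cell image, limit read from the data, passing the limit was not always enough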;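 further: cells exposed to compound for three days before fixation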
# HTR1E agonist: 5-HT1E (human) receptor agonism; P28566; AID 574; CHO 5-HT1E Ga15 NFAT-bla reporter, FRET; 0% DMSO wells, 100% control agonist wells; activation, % at 6 µM; hit rate 0.69% among 65,000;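 active means activation above a set limit, the screen-wide mean activation plus 3 SD, cut at about 8.5% in these data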;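 further: 100% = positive control agonist at 1 µM giving full maximal response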
# 5HT1a ag: 5-HT1a (human) receptor agonism; hit rate 0.56% among 65,000; CHO 5-HT1a Ga15 NFAT-bla reporter, FRET ratio; 0% basal, 100% maximal reference agonist; activation, % at 10 µM; P08908; AID 567;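 active means activation above the screen-wide mean activation plus 3 SD, cut at about 19% in these data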;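 further: 0% = DMSO wells and 100% = 5-CT at EC100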
# 5-HT1A blocker: antagonists of human 5-HT1a serotonin receptor; P08908; CHO 5-HT1a Ga15 NFAT-bla reporter, antagonist mode; inhibition, % at 10 µM; hit rate 0.68% among 62,000;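 active means inhibition above the mean of all tested compounds plus 3 SD, cut at about 43% in these data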;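 further: receptor stimulated by 5-CT agonist at 100 nM near EC80; beta-lactamase reporter measured by ratiometric fluorescence of a cleavable substrate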
# Numbers without * were called inactive; i = inactive; nt = no result given. Sampled rows, rich in hits. Any-hit rate of the full collection: about 2.3%.
SMILES,5HT1E antag,mHtt clearance,HTR1E agonist,5HT1a ag,5-HT1A blocker
O=C(CN1CCN(CCO)CC1)Nc1ccc(Cl)cc1C(=O)c1ccccc1,7.6,nt,-0.7,-1.0,nt
CCC1(CC)C(=O)NC(=NCCc2c[nH]c3ccccc23)NC1=O,-2.7,-5.5,1.9,1.3,1.0
Cc1cc(N2C(=O)C3CCCN3C2c2sccc2C)no1 (stereo not given),1.2,i,0.3,-0.6,-0.4
CN1CCN(CC(=O)Nc2ccc(Cl)cc2C(=O)c2ccccc2)CC1,-4.4,-73.4,10.4*,1.9,-3.5
Cn1c(O)c(C(=NCCN2CCCCC2)c2ccccc2Cl)c(=O)n(C)c1=O,-11.2,nt,-0.9,-0.5,42.9*
Cc1[nH]c2c(Cl)cccc2c1CCN,6.9,64.6,71.4*,-1.5,5.9
COc1ccc(CC2C(=O)N(C)C(=O)N(C)C2=O)c(OC)c1,-4.5,nt,0.0,22.3*,-51.5
O=c1c2ccccc2nc(N2CCCC2)n1-c1ccc(Cl)cc1,-3.2,nt,0.4,-3.8,9.1
CN(C)P(=O)(C(Cl)=C(N1CCCCC1)N1CCCCC1)N(C)C,0.2,nt,0.0,-6.4,43.0*
CC1CN(O)C2CCc3nonc3C12O (stereo not given),-5.1,-57.5,-0.4,0.8,8.8
CCC(CC)C(=O)NC1CCSC1=O (stereo not given),nt,-19.4,nt,nt,nt
CCCCc1ccc2[nH]cc(CCN)c2c1,-3.4,74.8*,106.3*,68.7*,-8.2
COc1ccc(CC2C(=O)NC(=O)NC2=O)c(OC)c1,1.5,52.6,-0.5,-4.8,-9.4
CCC(=NCCN1CCCCC1)c1c(O)n(C)c(=O)n(C)c1=O,-6.5,53.5,-0.5,-0.7,nt
O=C(CCCN1CCC2(CC1)C(=O)NCN2c1ccccc1)c1ccc(F)cc1,-30.4,nt,16.0*,-1.6,nt

# Assay outcomes as filed in PubChem BioAssay.
